CYP2C9 inh: blocks human cytochrome P450 2C9; P11712; CYP2C9 Supersomes, luciferin-H conversion, luminescence; inhibition, % at 5 µM; 96,000 tested, 20% active; AID 777;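 active = blocking of liver enzyme CYP2C9 beyond about 50% at 5 µM, limit read from the data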
CYP2C19 activ: cytochrome P450 2C19 (human) activation. P33261. recombinant CYP2C19, luciferin-H EGE luminescence; stronger effect = higher value; 0 = fully inhibited enzyme, 1 = untreated enzyme. activation factor at 5 µM. 96,000 tested, under 10 active. AID 1025;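 active = activation factor of at least 2 at 5 µM in the primary screen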;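 note: 0 = wells with 2.5 mM tranylcypromine and 1 = vehicle-only wells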
Target sequence (P33261 whole entry, looked up): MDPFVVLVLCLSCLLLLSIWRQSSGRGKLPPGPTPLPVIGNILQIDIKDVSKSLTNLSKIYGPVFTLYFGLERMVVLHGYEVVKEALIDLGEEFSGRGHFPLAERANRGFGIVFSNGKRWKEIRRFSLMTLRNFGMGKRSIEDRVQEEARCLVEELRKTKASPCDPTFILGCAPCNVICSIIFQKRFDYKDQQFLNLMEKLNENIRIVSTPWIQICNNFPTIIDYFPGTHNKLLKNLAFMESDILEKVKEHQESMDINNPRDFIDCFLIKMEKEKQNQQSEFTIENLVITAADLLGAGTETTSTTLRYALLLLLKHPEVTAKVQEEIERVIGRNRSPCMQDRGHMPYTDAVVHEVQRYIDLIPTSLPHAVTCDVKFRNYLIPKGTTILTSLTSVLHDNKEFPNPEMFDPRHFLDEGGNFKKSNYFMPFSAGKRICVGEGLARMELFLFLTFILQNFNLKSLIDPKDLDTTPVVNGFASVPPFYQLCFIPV
CYP2C19 inh: blocks human cytochrome P450 2C19. CYP2C19 Supersomes, luciferin-H EGE luminescence, 30 min. inhibition, % at 5 µM. 96,000 tested, 21% active. AID 778;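 active = CYP2C19 inhibition above a set limit at 5 µM in the primary screen, cut at about 50% in these data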;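 note: plate controls were negative control wells for no effect and 2.5 mM tranylcypromine positive control for full effect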
CYP2C9 activ: activators of human CYP2C9. P11712. recombinant CYP2C9, luciferin-H conversion, luminescence; stronger effect = higher value; factor 1 = untreated enzyme, 0 = blocked. activation factor at 5 µM. 96,000 tested, 1.4% active;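 active = activation factor of 2 or more for CYP2C9 at a 5 µM dose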;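 note: 0 = sulfaphenazole-blocked wells and 1 = vehicle-only wells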
PLAP act: activators of human placental alkaline phosphatase; purified PLAP enzyme, luminescent substrate read-out; stronger effect = higher value; P05187; 96,000 tested, 1.2% active; activation fold at 20 µM; AID 696; in the data active = activation fold above about 2
Starred values were filed as active, the others as inactive. The list is not random: actives were taken first. Their share in the collection is about 31%.

What do the screens show for `O=C(CN1CCN(c2ccc(F)cc2)CC1)c1ccc2c(c1)OCO2`?
CYP2C9 inh: 31; CYP2C19 activ: 0.7; CYP2C19 inh: 33; CYP2C9 activ: 0.7; PLAP act: 0.9

Results for COc1cc(C=O)ccc1OCCOCCOc1ccccc1Cl ?
CYP2C9 inh: 28; CYP2C19 activ: 0.7; CYP2C19 inh: 28; CYP2C9 activ: 0.7; PLAP act: 1

Results for CCOC(=O)C1CCN(C(=O)CCNC(=O)Cn2ccc3ccccc3c2=O)CC1 ?
CYP2C9 inh: -11; CYP2C19 activ: 1; CYP2C19 inh: 5; CYP2C9 activ: 1.1; PLAP act: 1.1

What do the screens show for `O=c1c2c3c(sc2n2cnnc2n1-c1ccccc1)N(Cc1ccccc1)CCC3`?
CYP2C9 inh: 11; CYP2C19 activ: 0.9; CYP2C19 inh: 5; CYP2C9 activ: 0.9; PLAP act: 1.5

Results for COCCNC(=O)COc1ccc(Oc2ccccc2)cc1 ?
CYP2C9 inh: 7; CYP2C19 activ: 0.8; CYP2C19 inh: 22; CYP2C9 activ: 0.9; PLAP act: 0.9

What do the screens show for `COc1ccc2c(c1)Cc1sc(NC(=O)c3cccs3)nc1-2`?
CYP2C9 inh: 85*; CYP2C19 activ: 0.3; CYP2C19 inh: 70*; CYP2C9 activ: 0.2; PLAP act: 1.2

Results for CCn1c(=O)cc(SCC(=O)N2CCOCC2)c2ccccc21 ?
CYP2C9 inh: -107; CYP2C19 activ: 1.1; CYP2C19 inh: -9; CYP2C9 activ: 2.1*; PLAP act: 1.3

How did COc1ccc(N2C(=O)c3ccc(NC(C)=O)cc3C2=O)cc1 do in these assays?
CYP2C9 inh: 55*; CYP2C19 activ: 0.9; CYP2C19 inh: 12; CYP2C9 activ: 0.4; PLAP act: 0.9

Results for c1ccc(Cn2ccc(-c3cnc(-c4ccccc4)s3)n2)cc1 ?
CYP2C9 inh: 74*; CYP2C19 activ: 0.1; CYP2C19 inh: 94*; CYP2C9 activ: 0.3; PLAP act: 1

Results for COc1ccc(C(=O)/C=C\c2ccc(NC(=O)c3cccs3)cc2)cc1 ?
CYP2C9 inh: 5; CYP2C19 activ: 0.8; CYP2C19 inh: 19; CYP2C9 activ: 1; PLAP act: 0.9

What do the screens show for `O=C(O)c1cc([N+](=O)[O-])ccc1C(=O)Nc1ccccc1`?
CYP2C9 inh: -10; CYP2C19 activ: 1; CYP2C19 inh: 4; CYP2C9 activ: 1.1; PLAP act: 0.9

How did CCOC(=O)c1c(C)c(C(=O)Nc2cc(OC)ccc2OC)c(C)n1CC do in these assays?
CYP2C9 inh: -26; CYP2C19 activ: 0.4; CYP2C19 inh: 61*; CYP2C9 activ: 1.3; PLAP act: 1

How did O=S(=O)(Nc1ccc(Cl)c(C(F)(F)F)c1)c1cnc[nH]1 do in these assays?
CYP2C9 inh: 99*; CYP2C19 activ: 0; CYP2C19 inh: 96*; CYP2C9 activ: 0; PLAP act: 1

What do the screens show for `COc1ccc(CCNC(=O)COc2ccc(S(=O)(=O)NC(C)C)cc2Cl)cc1OC`?
CYP2C9 inh: 86*; CYP2C19 activ: 0.4; CYP2C19 inh: 65*; CYP2C9 activ: 0.1; PLAP act: 1.2

Results for O=C(Cc1ncn[nH]1)NCCc1ccccc1 ?
CYP2C9 inh: 6; CYP2C19 activ: 1; CYP2C19 inh: 0; CYP2C9 activ: 0.9; PLAP act: 2.4*

How did CC1(C)CC2CC(C)(CN2C(=O)c2cc(-c3ccccc3O)on2)C1 (configuration not stated) do in these assays?
CYP2C9 inh: 73*; CYP2C19 activ: 0.5; CYP2C19 inh: 54*; CYP2C9 activ: 0.3; PLAP act: 1.3

How did Cc1nc2nc(C)c(CCC(=O)NCCC3=CCCCC3)c(C)n2n1 do in these assays?
CYP2C9 inh: 2; CYP2C19 activ: 1; CYP2C19 inh: 1; CYP2C9 activ: 1; PLAP act: 1

Results for COc1ccccc1-c1cc(C2CC2)nc(N)c1C#N ?
CYP2C9 inh: -17; CYP2C19 activ: 0.2; CYP2C19 inh: 80*; CYP2C9 activ: 1.2; PLAP act: 1

Results for O=C(c1coc(=O)c2ccccc12)N1CCN(Cc2ccccc2)CC1 ?
CYP2C9 inh: -30; CYP2C19 activ: 0.4; CYP2C19 inh: 55*; CYP2C9 activ: 1.3; PLAP act: 1.2

How did CCOc1ccc(CCNC(=O)C2CCN(c3nn4c(=O)cc(C)nc4s3)CC2)cc1OCC do in these assays?
CYP2C9 inh: 57*; CYP2C19 activ: 0.5; CYP2C19 inh: 54*; CYP2C9 activ: 0.4; PLAP act: 1.5

How did O=C(Oc1cccc(NC(=O)c2ccco2)c1)c1cccc(S(=O)(=O)N2CCCCC2)c1 do in these assays?
CYP2C9 inh: 4; CYP2C19 activ: 1.2; CYP2C19 inh: -17; CYP2C9 activ: 1; PLAP act: 1

How did CCOC(=O)c1c(C)oc2ccc(OC(=O)N3CCOCC3)cc12 do in these assays?
CYP2C9 inh: 1; CYP2C19 activ: 1; CYP2C19 inh: 4; CYP2C9 activ: 1; PLAP act: 1.2

What do the screens show for `CC(C)OC(=O)CSc1nc(N)c(C#N)c(-c2cccs2)c1C#N`?
CYP2C9 inh: 3; CYP2C19 activ: 0.8; CYP2C19 inh: 23; CYP2C9 activ: 1; PLAP act: 1.1

What do the screens show for `NC(=S)N/N=C/c1ccc(-c2ccc(Cl)c(Cl)c2)o1`?
CYP2C9 inh: 11; CYP2C19 activ: 1; CYP2C19 inh: 3; CYP2C9 activ: 0.9; PLAP act: 0.9

How did CC(C)Cc1nnc(NS(C)(=O)=O)s1 do in these assays?
CYP2C9 inh: 11; CYP2C19 activ: 1; CYP2C19 inh: -1; CYP2C9 activ: 0.9; PLAP act: 1.1

How did Cn1nc(C(F)(F)F)c(C#N)c1N1CCN(c2ccc(F)cc2)CC1 do in these assays?
CYP2C9 inh: 82*; CYP2C19 activ: 0.2; CYP2C19 inh: 78*; CYP2C9 activ: 0.2; PLAP act: 0.9

What do the screens show for `Cc1nnc(SC(C)C(=O)Nc2ncc(Cl)cc2Cl)n1Cc1ccccc1` (configuration not stated)?
CYP2C9 inh: 12; CYP2C19 activ: 0.9; CYP2C19 inh: 11; CYP2C9 activ: 0.9; PLAP act: 1.3

Results for Cc1c(NC(=O)CCC(=O)N2CCCCC2)c(=O)n(-c2ccccc2)n1C ?
CYP2C9 inh: 10; CYP2C19 activ: 1; CYP2C19 inh: 5; CYP2C9 activ: 0.9; PLAP act: 1

What do the screens show for `COc1cccc(CNC(=O)c2cc3oc4ccccc4c3n2C)c1OC`?
CYP2C9 inh: -42; CYP2C19 activ: 1.1; CYP2C19 inh: -8; CYP2C9 activ: 1.4; PLAP act: 1

What do the screens show for `CN(C(=O)C1CCOC1)c1nnc(-c2ccncc2)s1` (configuration not stated)?
CYP2C9 inh: 24; CYP2C19 activ: 0; CYP2C19 inh: 98*; CYP2C9 activ: 0.8; PLAP act: 0.9

Results for NC(=O)C1(N2CCCCC2)CCN(c2ccc3nnc(-c4ccccc4)n3n2)CC1 ?
CYP2C9 inh: 68*; CYP2C19 activ: 0.2; CYP2C19 inh: 78*; CYP2C9 activ: 0.3; PLAP act: 1.4

What do the screens show for `CC(C)(C)OC(=O)NNC(=S)NCc1ccc(Cl)cc1`?
CYP2C9 inh: 55*; CYP2C19 activ: 0.4; CYP2C19 inh: 57*; CYP2C9 activ: 0.4; PLAP act: 1.3
